PubChem BioAssay (NCI)
Compounds without any hit were thinned out: in the full panel of roughly 83,000, 20% have a hit.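 Note: values are percent growth. 100 is the growth of untreated cells, values between 100 and 0 indicate rising inhibition; between -100 and 0 indicates cell death.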 The source made the active and inactive calls. How the source made its calls: active means growth percent below 10; inactive means the rest.

Test system: HL-60(TB) leukemia
Experiment: NCI-60 one-dose screen, 48 h (100 = growth as untreated, 0 = no growth, -100 = all killed)
Settings: 10 µM unless noted

Structure (SMILES)	growth
O=C1c2c(c3c4cccnc4[nH]c3c3ccc4ccccc4c23)C(=O)N1O	5.07% (active)
NS(=O)(=O)c1cc(=O)[nH]c(=O)[nH]1	114% (inactive)
COc1ccc2[nH]c(=O)c(/C=C/C(=O)c3ccccc3OC)cc2c1	-2.46% (active)
COc1ccc(C(=O)COc2ccc(/C=C3\Oc4ccc(Cl)cc4C3=O)cc2)cc1	16.5% (inactive)
COc1cccc2nc(Nc3cccc(NC(=O)c4ccc(N5CCN(C)CC5)c(C(F)(F)F)c4)c3)ccc12	37.6% (inactive)
O=C(Nc1ccc(-n2cc(-c3ccncc3)c(-c3ccc(Cl)c(O)c3)n2)cc1)Nc1ccc(Cl)c(C(F)(F)F)c1	-10.5% (active)
O=S(=O)(O)c1cnccn1	95.3% (inactive)
Clc1ccc(/C=C2\CCCC3C2=Nc2ccccc2NC3c2ccc(Cl)cc2)cc1 (stereo not given)	73.9% (inactive)
CC(=O)c1c(C)[nH]c(-c2nc3ccc(N4CCN(C)CC4)cc3[nH]2)c1-c1ccc2c(c1)OCCO2	-0.621% (active)
COc1ccc(C(=O)/C=C/c2ccc(C)cc2)cc1S(N)(=O)=O	56.2% (inactive)
O=C(O)Cc1ccc2c(c1)Cc1cccnc1O2	103% (inactive)
COc1ccc(-c2nc(SCCC(C)C)nc(N/N=C\c3ccccc3O)c2C#N)cc1	83.6% (inactive)
CCOC(C)=N	78.7% (inactive)
O=C1/C=C/[C@@H](O)[C@@H]2C[C@@H](O)C[C@H]2/C=C/CCC[C@H](CCc2cccc3ccccc23)O1	-44.8% (active)
N#C/C(=C/N1C(=O)/C(=C/c2ccc([N+](=O)[O-])cc2)SC1=S)c1nc2ccccc2s1	93.3% (inactive)
